# The antibiotic and cytotoxicity screens of Wong et al. (2023)
# Out of some 39,000 compounds screened, about 3,300 (8.5%) were called active. The full list was thinned out, with actives kept by preference.
# Tested on: HepG2
# Assay: cytotoxicity call (relative viability < 0.9)
# Settings: 10 µM
row,Compound,cytotoxicity call
1,COc1cccc2c1C(=O)c1c(O)c3c(c(O)c1C2=O)C[C@@](O)(C(C)=O)C[C@@H]3O[C@H]1C[C@H](N)[C@H](O)[C@H](C)O1,active
2,C[C@@H]1CCCCO[C@H](CN(C)Cc2ccc(C(F)(F)F)cc2)[C@@H](C)CN([C@H](C)CO)C(=O)c2cc(NC(=O)CCC(F)(F)F)ccc2O1,inactive
3,C=CC(=O)N1CC[C@@H](Oc2nc(Nc3ccc(N4CCC(N5CCN(C)CC5)CC4)cc3)c(C(N)=O)nc2CC)C1,active
4,CCCNC(=O)N[C@H]1C=C[C@@H](CC(=O)N2CCN(C)CC2)O[C@@H]1CO,inactive
5,CC(/C=C/C(=O)NO)=C\c1ccccc1OCc1cn(C[C@@H]2CCCN2S(=O)(=O)c2ccc(C)cc2)nn1,active
6,COc1ccc(S(=O)(=O)N(C)C[C@H]2Oc3ccc(NC(=O)Cc4ccccc4)cc3CC(=O)N([C@@H](C)CO)C[C@@H]2C)cc1,inactive
7,CCn1c(N)nc2c1c(=O)[nH]c(=O)n2C,inactive
8,C[C@H](CO)N1C[C@H](C)[C@H](CN(C)Cc2ccc(C(=O)O)cc2)OCCCC[C@H](C)Oc2ccc(NC(=O)c3ccccc3)cc2C1=O,inactive
9,C[C@H]1CN([C@@H](C)CO)C(=O)c2cc(C#Cc3cccnc3)cnc2O[C@H]1CN(C)S(=O)(=O)c1ccccc1F,inactive
10,C[C@@H]1CN([C@H](C)CO)C(=O)c2cc(NS(=O)(=O)c3ccccc3)ccc2O[C@@H]1CN(C)Cc1ccc(Cl)c(Cl)c1,active
11,COc1ccc(S(=O)(=O)N(C)C[C@@H]2OCCCC[C@@H](C)Oc3ccc(NC(=O)C4CCCCC4)cc3C(=O)N([C@@H](C)CO)C[C@@H]2C)cc1,inactive
12,COc1ccc(CNC(=O)C[C@H]2CC[C@H]3[C@@H](COc4ccc(NC(=O)C5CC5)cc4C(=O)N3C)O2)cc1,inactive
13,COc1ccccc1NC(=O)N(C)C[C@H]1Oc2cc(Br)ccc2S(=O)(=O)N([C@@H](C)CO)C[C@H]1C,inactive
14,COc1cc(C=CC(=O)O)cc(OC)c1O,inactive
15,COc1ccc(C#Cc2ccc3c(c2)O[C@H](CN(C)C(=O)c2ccccn2)[C@@H](C)CN([C@@H](C)CO)S3(=O)=O)cc1,inactive
16,C[C@H](CO)N1C[C@H](C)[C@@H](CN(C)C(=O)Nc2ccc(C(F)(F)F)cc2)Oc2ncc(/C=C/c3ccccc3)cc2C1=O,inactive
17,c1ccc(-c2n[nH]c3c2CCC3)cc1,inactive
18,C[C@@H]1CN([C@@H](C)CO)S(=O)(=O)c2ccc(C#C[C@@H](C)O)cc2O[C@H]1CN(C)C(=O)c1ccccc1,inactive
